Data on 23 sequences can be found in PMC7819943, “Rice protein-binding microarrays: a tool to detect cis-acting elements near promoter regions in rice”.

In all, about 35,000 sequences were measured (“fluorescence intensity (a.u.)”: median about 10,000, highest 2% from about 52,000 on). What follows is part of a selection rich in the highest values, with near analogues and random picks from the rest.

The test has as its target T1, OsWOX13 (Oryza sativa, UniProt Q5QMM3 1-267).
T1 sequence: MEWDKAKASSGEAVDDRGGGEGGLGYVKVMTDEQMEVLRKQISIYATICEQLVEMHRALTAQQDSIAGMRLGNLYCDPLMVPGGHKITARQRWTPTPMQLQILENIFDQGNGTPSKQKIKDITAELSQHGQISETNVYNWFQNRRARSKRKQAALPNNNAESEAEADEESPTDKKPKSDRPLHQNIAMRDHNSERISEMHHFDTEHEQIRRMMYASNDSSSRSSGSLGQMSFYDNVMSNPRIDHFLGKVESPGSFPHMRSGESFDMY
The test is described as follows: protein-binding microarray (RPBM); PBS, 2% BSA, 51.3 ng/ul salmon testes DNA, 50 uM zinc acetate, 200 nM TF, 25 C, 1 h; high values mean tight binding. The conditions noted are these: protein: recombinant; tags: N-terminal polyhistidine and DsRed monomer fusion (pET32a); label: CyDye5-dUTP incorporated in the synthesized complementary strand; 3' TTTTT single-stranded linker to array surface; dsDNA, one strand shown. The essentials:
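The binding signal for each feature is its fluorescence intensity in arbitrary units. An Axon 4000B scanner was used to read a custom Agilent array that had been made double-stranded with Cy5-dUTP primer extension, blocked with 2% BSA, incubated at 25 °C for 1 h with 200 nM protein in PBS, 2% BSA, salmon testes DNA and 50 µM zinc acetate, and washed. The protein was an N-terminal polyhistidine–DsRed transcription factor fusion from E. coli BL21-CodonPlus, purified on Ni–NTA.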
As to “CCATGTGATTGACGATGCTCTTATTAACTTCTAACTTGACCGGAGTCACCTAGTGCAG”, the binding signal was 47000 fluorescence intensity (a.u.).
Turning to “AATTAATTATCATCATTACCGCAAATTCTCAAAAGTCAGGCGGAGTCACCTAGTGCAG”, the binding signal was 41200 fluorescence intensity (a.u.).
For the sequence “TCAAACAAACCAATCAATCAATCAATCAGGGGATTCTTACCGGAGTCACCTAGTGCAG”, the binding signal is 42300 fluorescence intensity (a.u.).
For “CTCCCGTGCAGTTGCCAGTTGATTGGTTCAGCGTGGCTGCCGGAGTCACCTAGTGCAG” the value was 9720 fluorescence intensity (a.u.); for “ACTATTCTATTATGATGATTAGGCTGTTATTGGTTGAAGTCGGAGTCACCTAGTGCAG”, 7170 fluorescence intensity (a.u.).
On to “TTGCCAATTATGATTGGAGATTTACAAGTAGACTTCAATACGGAGTCACCTAGTGCAG”, for which the binding signal was 18500 fluorescence intensity (a.u.).
Turning to “CCATCGTAATTGATCGAAAACTGACAACATGTTAGGGTTGCGGAGTCACCTAGTGCAG”, the binding signal is 12700 fluorescence intensity (a.u.).
As for “GAGAGATGATGGGCTGGTTTGGTTTGAGGCCTAAATTAGGCGGAGTCACCTAGTGCAG”, the binding signal was 3660 fluorescence intensity (a.u.).
For “GTGATTGATTCGATTGATTGCCGCATCCACAGTTCTTTTCCGGAGTCACCTAGTGCAG” the value was 54700 fluorescence intensity (a.u.); for “CTTGATTAGAATGTTTAATAACTTGTATCCGTCATGCCTGCGGAGTCACCTAGTGCAG”, 60200 fluorescence intensity (a.u.).
Next, “ATTAATTAATTAGTCGGCCAACCTAGCTGTTGACTGGGAACGGAGTCACCTAGTGCAG”: 55900 fluorescence intensity (a.u.).
For “TTTCAGCACATCATTCCAATTTCAATCATATTTCCAAACTCGGAGTCACCTAGTGCAG” the value was 4200 fluorescence intensity (a.u.); for “TCCATAATTAGCGGCTGATTACTGTAGCATCACTGTAGCACGGAGTCACCTAGTGCAG”, 31200 fluorescence intensity (a.u.).
As to “AAGCAAATCTCTAGATAGATAGATAGATGGATGGATGGATCGGAGTCACCTAGTGCAG”, the binding signal is 10800 fluorescence intensity (a.u.).
Next, “TCAGCTAATCAGCTAACTGGTCCTTTTCCTACTTCCCTTGCGGAGTCACCTAGTGCAG”: 8010 fluorescence intensity (a.u.); “CGATCAATCTCTCTTTATTTATTTGCAGATCGATCAACCTCGGAGTCACCTAGTGCAG”: 5760 fluorescence intensity (a.u.); “CTCCAATTCATCTATAATCAATCTAATAGCCAATTCATACCGGAGTCACCTAGTGCAG”: 5900 fluorescence intensity (a.u.).
Take “TTTGCCGCTGAGTAATTAAATTGTCTACTTACAAATCCTCCGGAGTCACCTAGTGCAG”: the binding signal was 3590 fluorescence intensity (a.u.).
For “CTCATAACACTTTCCTAATTGCCTCATATGCGGCCTTCCCCGGAGTCACCTAGTGCAG” the value was 7620 fluorescence intensity (a.u.).
As for “ACCCACCCTTCAATTAGCCTGTGAATTACTACTTTCTAATCGGAGTCACCTAGTGCAG”, the binding signal is 7460 fluorescence intensity (a.u.).
For “GCTCGATTGGATAATTCTTCTGCATAACTAGCCAGTGGAGCGGAGTCACCTAGTGCAG” the value was 26800 fluorescence intensity (a.u.); for “ATTAAGATTGATTAATTGTTGCTTGGTTAATAGCCACTTACGGAGTCACCTAGTGCAG”, 47500 fluorescence intensity (a.u.).
Next, “ATCGTATCATTGATTTTCACTTAATATGGTGGACCCATCACGGAGTCACCTAGTGCAG”: 12700 fluorescence intensity (a.u.).
